Here are results for 8 molecules from PubChem BioAssay (EPA / NIEHS).

The source made the active and inactive calls. How the source made its calls: active means hit-call score of the fitted dose curve at least 0.9, where 1 is the maximum; inactive means score below 0.9.

Conditions in all cases: mRNA level, 48 h; actives raise or lower the signal
Read-out in assay [1]: CFLAR gene, CFLAR (gene 8837)
Put plainly: LTEA_HepaRG_CFLAR: Life Technologies and Expression Analysis (LTEA) Assay for CFLAR gene using HepaRG (AID 2283455). In a few lines: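 HepaRG cells were plated for 48 h, switched to serum-free induction medium, then exposed in duplicate for 48 h to 8 concentrations (top 100 uM, half-log steps, 0.5% DMSO). CFLAR mRNA was measured by qRT-PCR, normalized to ACTB, GAPDH and POLR2A.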

Read-out in assay [2]: Forkhead box O1 (FOXO1), FOXO1 (gene 2308)
Put plainly: LTEA_HepaRG_FOXO1: Life Technologies and Expression Analysis (LTEA) Assay for Forkhead box O1 (FOXO1) using HepaRG (AID 2283456). In a few lines: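 Differentiated human HepaRG cells in serum-free induction medium were exposed in duplicate for 48 h to eight half-log concentrations (top 100 uM, 0.5% DMSO). FOXO1 mRNA was measured by TaqMan qRT-PCR, normalised to ACTB, GAPDH and POLR2A, and fitted bidirectionally against DMSO.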

Read-out in assay [3]: growth arrest and DNA damage 45 (GADD45A), GADD45A (gene 1647)
Put plainly: LTEA_HepaRG_GADD45A: Life Technologies and Expression Analysis (LTEA) Assay for growth arrest and DNA damage 45 (GADD45A) using HepaRG (AID 2283458). The method, boiled down:
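Differentiated HepaRG cells exposed 48 h in serum-free induction medium to 8 concentrations, top 100 uM in half-log steps, 0.5% DMSO. GADD45A mRNA quantified by qRT-PCR, normalized to ACTB, GAPDH and POLR2A; bidirectional fit versus DMSO.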

Read-out in assay [4]: ABC Transporter (ABCB1), ABCB1 (gene 5243)
Put plainly: LTEA_HepaRG_ABCB1: Life Technologies and Expression Analysis (LTEA) Assay for ABC Transporter (ABCB1) using HepaRG (AID 2283460). The method, boiled down:
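Differentiated human HepaRG cells, plated 48 h then switched to serum-free induction medium, were exposed in duplicate to eight half-log concentrations up to 100 uM in 0.5% DMSO for 48 h. ABCB1 mRNA was measured by TaqMan qRT-PCR, normalized to ACTB/GAPDH/POLR2A.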

Read-out in assay [5]: growth arrest and DNA damage 45 (GADD45B), GADD45B (gene 4616)
Put plainly: LTEA_HepaRG_GADD45B: Life Technologies and Expression Analysis (LTEA) Assay for growth arrest and DNA damage 45 (GADD45B) using HepaRG (AID 2283461). In a few lines:
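Human HepaRG monolayers receive chemicals for 48 h at eight half-log concentrations, highest 100 uM, in 0.5% DMSO. Expression is measured by TaqMan qRT-PCR and normalized to ACTB, GAPDH and POLR2A.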

Read-out in assay [6]: ABC Transporter (ABCC3), ABCC3 (gene 8714)
The experiment in a line: LTEA_HepaRG_ABCC3: Life Technologies and Expression Analysis (LTEA) Assay for ABC Transporter (ABCC3) using HepaRG (AID 2283462). The method, boiled down: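 Transcriptional change of ABCC3 in HepaRG after 48 h treatment, determined by qRT-PCR normalized to endogenous controls. Concentrations spanned eight half-log steps to 100 uM in 0.5% DMSO.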

Read-out in assay [7]: ABC Transporter (ABCB11), ABCB11 (gene 8647)
Put plainly: LTEA_HepaRG_ABCB11: Life Technologies and Expression Analysis (LTEA) Assay for ABC Transporter (ABCB11) using HepaRG (AID 2283463). In a few lines: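 Differentiated human HepaRG cells were exposed for 48 h in serum-free induction medium to eight half-log concentrations up to 100 uM in 0.5% DMSO. ABCB11 mRNA was quantified by qRT-PCR, normalized to ACTB, GAPDH and POLR2A, and fitted bidirectionally versus DMSO.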

Read-out in assay [8]: ABC Transporter (ABCC2), ABCC2 (gene 1244)
Put plainly: LTEA_HepaRG_ABCC2: Life Technologies and Expression Analysis (LTEA) Assay for ABC Transporter (ABCC2) using HepaRG (AID 2283464). In a few lines:
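After plating and 48 h culture, HepaRG medium is replaced with serum-free induction medium and chemicals are added (8 concentrations, max 100 uM, 0.5% DMSO) for 48 h. Total RNA then undergoes qRT-PCR for ABCC2 with housekeeping normalization.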

Read-out in assay [9]: Broad substrate specificity ATP-binding cassette transporter ABCG2 (Homo sapiens) (UniProt Q9UNQ0)
The experiment in a line: LTEA_HepaRG_ABCG2: Life Technologies and Expression Analysis (LTEA) Assay for ABC Transporter (ABCG2) using HepaRG (AID 2283465). The method, boiled down: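 Differentiated HepaRG cells in serum-free induction medium were exposed for 48 h, in duplicate, to eight half-log concentrations up to 100 uM in 0.5% DMSO. ABCG2 mRNA was measured by TaqMan qRT-PCR, normalized to ACTB, GAPDH and POLR2A, and fitted bidirectionally versus DMSO.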

Read-out in assay [10]: ATP-citrate lyase (ACLY), ACLY (gene 47)
The experiment in a line: LTEA_HepaRG_ACLY: Life Technologies and Expression Analysis (LTEA) Assay for ATP-citrate lyase (ACLY) using HepaRG (AID 2283466). The method, boiled down: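 Differentiated human HepaRG cells in serum-free induction medium exposed 48 h, in duplicate, to eight half-log concentrations from 100 uM top in 0.5% DMSO; ACLY mRNA measured by qRT-PCR, normalized to ACTB, GAPDH, POLR2A, fitted bidirectionally versus DMSO.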

Read-out in assay [11]: Peroxisomal acyl-coenzyme A oxidase 1 (ACOX1) gene, ACOX1 (gene 51)
The experiment in a line: LTEA_HepaRG_ACOX1: Life Technologies and Expression Analysis (LTEA) Assay for Peroxisomal acyl-coenzyme A oxidase 1 (ACOX1) gene using HepaRG (AID 2283467). In a few lines: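 Differentiated human HepaRG cells were exposed in duplicate for 48 h in serum-free induction medium to eight half-log concentrations up to 100 uM in 0.5% DMSO. ACOX1 mRNA was then quantified by TaqMan qRT-PCR, normalized to ACTB, GAPDH and POLR2A.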

Read-out in assay [12]: Alkaline Phosphatase, Placental (ALPP) gene, ALPP (gene 250)
The experiment in a line: LTEA_HepaRG_ALPP: Life Technologies and Expression Analysis (LTEA) Assay for Alkaline Phosphatase, Placental (ALPP) gene using HepaRG (AID 2283468). In a few lines:
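Using human liver HepaRG cells, chemicals are tested in duplicate over 48 h at half-log concentrations topping at 100 uM; phenobarbital 1 mM serves as induction control. ALPP mRNA change by qRT-PCR, bidirectional fit against vehicle.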

Read-out in assay [13]: Bcl-2 (BAD) gene, BAD (gene 572)
Put plainly: LTEA_HepaRG_BAD: Life Technologies and Expression Analysis (LTEA) Assay for Bcl-2 (BAD) gene using HepaRG (AID 2283469). In a few lines:
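Differentiated human HepaRG cells in serum-free induction medium were exposed in duplicate for 48 h to eight concentrations (top 100 uM, half-log steps, 0.5% DMSO). BAD mRNA was quantified by qRT-PCR normalised to ACTB, GAPDH and POLR2A, with bidirectional fitting versus DMSO.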

Read-out in assay [14]: Bcl-2 (BAX) gene, BAX (gene 581)
Put plainly: LTEA_HepaRG_BAX: Life Technologies and Expression Analysis (LTEA) Assay for Bcl-2 (BAX) gene using HepaRG (AID 2283470). In a few lines: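 Differentiated HepaRG cells exposed 48 h in serum-free induction medium, eight half-log concentrations from 100 uM, in duplicate, 0.5% DMSO vehicle. BAX mRNA by TaqMan qRT-PCR, normalised to ACTB, GAPDH and POLR2A.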

Read-out in assay [15]: BCL2L11 (gene 10018)
Put plainly: LTEA_HepaRG_BCL2L11: Life Technologies and Expression Analysis (LTEA) Assay for Bcl-2 (BCL2L11) gene using HepaRG (AID 2283473). In a few lines:
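Human hepatic HepaRG cultures are treated 48 h with test chemicals (maximum 100 uM, 0.5% DMSO vehicle). Expression of BCL2L11 is measured by qRT-PCR against ACTB, GAPDH and POLR2A, with activity in either direction scored relative to vehicle.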

Read-out in assay [16]: Apolipoprotein A-V (APOA5) gene, APOA5 (gene 116519)
The experiment in a line: LTEA_HepaRG_APOA5: Life Technologies and Expression Analysis (LTEA) Assay for Apolipoprotein A-V (APOA5) gene using HepaRG (AID 2283474). In a few lines: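 Concentration-response of APOA5 expression in HepaRG: eight half-log doses to 100 uM, 48 h, qRT-PCR normalized to ACTB/GAPDH/POLR2A, bidirectional fitting with 0.5% DMSO as baseline.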

Read-out in assay [17]: Alpha-fetoprotein (AFP) gene, AFP (gene 174)
The experiment in a line: LTEA_HepaRG_AFP: Life Technologies and Expression Analysis (LTEA) Assay for Alpha-fetoprotein (AFP) gene using HepaRG (AID 2283472). In a few lines:
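Differentiated human HepaRG cells exposed 48 h in serum-free induction medium, 8-point half-log series from 100 uM in 0.5% DMSO, duplicate. AFP mRNA by qRT-PCR, normalized to ACTB, GAPDH, POLR2A; bidirectional fit vs DMSO.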

Read-out in assay [18]: adenosine kinase (ADK) gene, ADK (gene 132)
The experiment in a line: LTEA_HepaRG_ADK: Life Technologies and Expression Analysis (LTEA) Assay for adenosine kinase (ADK) gene using HepaRG (AID 2283471). In a few lines:
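Following 48 h exposure of HepaRG cells in 0.5% DMSO (top concentration 100 uM, duplicate wells), ADK mRNA induction or suppression was measured by qRT-PCR, normalised to ACTB/GAPDH/POLR2A, and fitted bidirectionally relative to vehicle.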

Sequence of Broad substrate specificity ATP-binding cassette transporter ABCG2 (Homo sapiens) (Q9UNQ0 whole entry, looked up): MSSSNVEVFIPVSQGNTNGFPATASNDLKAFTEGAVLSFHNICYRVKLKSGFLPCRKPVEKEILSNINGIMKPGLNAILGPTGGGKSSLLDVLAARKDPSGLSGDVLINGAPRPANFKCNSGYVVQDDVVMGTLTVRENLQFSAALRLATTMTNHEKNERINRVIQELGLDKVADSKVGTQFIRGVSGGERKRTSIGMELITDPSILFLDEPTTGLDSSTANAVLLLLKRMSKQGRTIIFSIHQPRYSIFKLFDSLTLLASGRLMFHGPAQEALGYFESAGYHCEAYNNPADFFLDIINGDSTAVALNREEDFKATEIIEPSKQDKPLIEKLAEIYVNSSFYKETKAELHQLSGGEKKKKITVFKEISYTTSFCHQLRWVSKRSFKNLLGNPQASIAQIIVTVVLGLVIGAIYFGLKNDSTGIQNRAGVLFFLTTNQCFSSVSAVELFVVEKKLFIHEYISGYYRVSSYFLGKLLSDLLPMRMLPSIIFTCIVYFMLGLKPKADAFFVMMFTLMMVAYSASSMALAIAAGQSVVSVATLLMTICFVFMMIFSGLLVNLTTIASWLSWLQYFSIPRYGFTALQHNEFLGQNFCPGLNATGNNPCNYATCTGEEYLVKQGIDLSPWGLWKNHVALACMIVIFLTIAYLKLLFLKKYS

The AC50 is the concentration at which the activity in the assay is half-maximal. Take `O=C(O)C(F)(F)C(F)(F)C(F)(F)C(F)(F)C(F)(F)F`: the molecule was called inactive in assay [1], in assay [2], in assay [3], in assay [4], in assay [5] and in assay [6]. Further, the molecule was called inactive in assay [7], in assay [8], in assay [10], in assay [12], in assay [13] and in [14]. Further, the call in assay [15] and in [16] was inactive. Also, the AC50 in assay [9] and in assay [11] was 9.92 µM (active) throughout.
With `CCCCCCOC(=O)c1ccccc1C(=O)OCCCCCC`, the outcome in [1], in assay [2], in assay [3], in assay [4], in assay [5] and in [6] was inactive. The molecule was classed as inactive in assay [7], in assay [8], in [9], in assay [10], in assay [11] and in [12]. The molecule was called inactive in assay [13], in [14], in assay [15] and in assay [16].
Consider `CCCCCCCCCc1ccc(O)cc1`, for which the result in assay [1], in assay [2], in [3], in assay [4], in assay [5] and in [6] was inactive. Also, the molecule was classed as inactive in assay [7], in assay [8], in assay [9], in [10], in [11] and in assay [12]. Moreover, the outcome in [13], in assay [14], in [15] and in [16] was inactive.
In the case of `CCOCCOC(C)=O`, the call in assay [1], in assay [2], in assay [3], in [4], in assay [5] and in [6] was inactive. The molecule was classed as inactive in [7], in assay [8], in assay [9], in assay [10], in assay [11] and in assay [12]. Also, the result in assay [13], in assay [14], in [17], in assay [15] and in assay [16] was inactive.
Turning to `C=CC(N)=O`, the outcome in assay [1], in assay [2], in assay [3], in [4], in [5] and in assay [6] was inactive. The molecule was classed as inactive in assay [7], in assay [8], in assay [9], in assay [10], in [11] and in [12]. Moreover, the call in assay [13], in [14], in assay [17], in assay [15] and in assay [16] was inactive.
As to `Cc1cc2c3c(c1)C(c1ccccc1)=N[C@@H](NC(=O)c1ccncc1)C(=O)N3CC2`, the outcome in assay [1], in [2], in assay [3], in assay [5], in assay [6] and in [7] was inactive. Further, the molecule was called inactive in [8], in assay [11], in [13], in assay [14], in assay [18] and in assay [15]. The concentration at half-maximal activity (AC50) was 5.26 µM (active) in assay [4]; 10.1 µM (active) in assay [9]; 74.3 µM (active) in assay [10]; 10.3 µM (active) in assay [12]; 62.5 µM (active) in assay [16].
`CC(C)C(=O)OCC(C)(C)C(OC(=O)C(C)C)C(C)C` (stereo unspecified): the result in [1], in assay [2], in assay [3], in [4], in [5] and in assay [6] was inactive. Besides, the call in assay [7], in [8], in assay [9], in assay [10], in assay [11] and in assay [12] was inactive. Besides, the result in [13], in assay [14], in [15] and in assay [16] was inactive.
Regarding `ClC1=C(Cl)[C@]2(Cl)[C@@H]3[C@@H]4C[C@@H]([C@H]5O[C@@H]45)[C@@H]3[C@@]1(Cl)C2(Cl)Cl`, the molecule was classed as inactive in [1], in [2], in [3], in [5], in [6] and in [7]. The molecule was called inactive in assay [12], in assay [13], in [14], in [15] and in assay [16]. Moreover, the concentration at half-maximal activity (AC50) in assay [4] is 0.0325 µM (active); in [8], 4.03 µM (active); in assay [9], 20.8 µM (active); in [10] it was 0.033 µM (active); in [11] it was 0.0311 µM (active).
